Results as given in ChEMBL document CHEMBL2218924, “A broad activity screen in support of a chemogenomic map for kinase signalling research and drug discovery” (Biochem J, 2013).

Columns and labels:
[1] = target: Serine/threonine-protein kinase WNK2 (Homo sapiens) (UniProt Q9Y3S1); settings: at 10 µM
[2] = target: Serine/threonine-protein kinase WNK3 (Homo sapiens) (UniProt Q9BYP7); settings: at 1 µM
[3] = target: Serine/threonine-protein kinase WNK3 (Homo sapiens) (UniProt Q9BYP7); settings: at 10 µM
[4] = target: Tyrosine-protein kinase Yes (Homo sapiens) (UniProt P07947); settings: at 1 µM
[5] = target: Tyrosine-protein kinase Yes (Homo sapiens) (UniProt P07947); settings: at 10 µM
[6] = target: T1, Tyrosine-protein kinase ZAP-70 (Homo sapiens) (UniProt P43403); settings: at 1 µM
T1 sequence (whole entry): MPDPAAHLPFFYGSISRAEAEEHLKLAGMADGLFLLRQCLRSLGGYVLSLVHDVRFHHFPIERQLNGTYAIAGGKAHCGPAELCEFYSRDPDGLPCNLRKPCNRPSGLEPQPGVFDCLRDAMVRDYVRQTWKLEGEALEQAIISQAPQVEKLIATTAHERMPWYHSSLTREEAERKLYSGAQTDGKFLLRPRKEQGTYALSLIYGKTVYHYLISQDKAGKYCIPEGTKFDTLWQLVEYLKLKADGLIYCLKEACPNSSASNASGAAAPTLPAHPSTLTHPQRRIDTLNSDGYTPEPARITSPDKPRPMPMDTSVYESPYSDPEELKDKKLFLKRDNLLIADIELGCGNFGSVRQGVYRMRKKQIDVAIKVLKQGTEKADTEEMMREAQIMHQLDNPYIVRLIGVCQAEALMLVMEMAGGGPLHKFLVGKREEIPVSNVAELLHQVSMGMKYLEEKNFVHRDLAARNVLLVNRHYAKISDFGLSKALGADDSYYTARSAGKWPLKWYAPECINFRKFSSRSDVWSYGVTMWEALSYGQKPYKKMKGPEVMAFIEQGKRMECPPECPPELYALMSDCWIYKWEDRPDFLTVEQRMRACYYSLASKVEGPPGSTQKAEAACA

[7] = target: Death-associated protein kinase 3 (Homo sapiens) (UniProt O43293); settings: at 1 µM
[8] = target: Death-associated protein kinase 3 (Homo sapiens) (UniProt O43293); settings: at 10 µM
[9] = target: RAF proto-oncogene serine/threonine-protein kinase (Homo sapiens) (UniProt P04049); settings: at 1 µM
[10] = target: RAF proto-oncogene serine/threonine-protein kinase (Homo sapiens) (UniProt P04049); settings: at 10 µM

Sequence of Death-associated protein kinase 3 (Homo sapiens) (O43293 whole entry, looked up): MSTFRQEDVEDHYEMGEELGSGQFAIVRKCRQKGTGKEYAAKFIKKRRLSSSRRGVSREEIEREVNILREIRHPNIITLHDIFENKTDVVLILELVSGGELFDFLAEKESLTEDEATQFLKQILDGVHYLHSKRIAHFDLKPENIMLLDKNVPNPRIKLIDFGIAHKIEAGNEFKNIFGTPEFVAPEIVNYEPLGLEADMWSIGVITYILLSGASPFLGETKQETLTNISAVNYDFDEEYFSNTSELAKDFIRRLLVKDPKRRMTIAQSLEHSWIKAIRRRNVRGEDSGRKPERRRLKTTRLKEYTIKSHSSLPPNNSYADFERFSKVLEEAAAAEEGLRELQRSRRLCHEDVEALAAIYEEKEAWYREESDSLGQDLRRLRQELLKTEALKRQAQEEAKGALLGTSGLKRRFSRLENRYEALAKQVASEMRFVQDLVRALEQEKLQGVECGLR
Sequence of Serine/threonine-protein kinase WNK3 (Homo sapiens) (Q9BYP7 whole entry): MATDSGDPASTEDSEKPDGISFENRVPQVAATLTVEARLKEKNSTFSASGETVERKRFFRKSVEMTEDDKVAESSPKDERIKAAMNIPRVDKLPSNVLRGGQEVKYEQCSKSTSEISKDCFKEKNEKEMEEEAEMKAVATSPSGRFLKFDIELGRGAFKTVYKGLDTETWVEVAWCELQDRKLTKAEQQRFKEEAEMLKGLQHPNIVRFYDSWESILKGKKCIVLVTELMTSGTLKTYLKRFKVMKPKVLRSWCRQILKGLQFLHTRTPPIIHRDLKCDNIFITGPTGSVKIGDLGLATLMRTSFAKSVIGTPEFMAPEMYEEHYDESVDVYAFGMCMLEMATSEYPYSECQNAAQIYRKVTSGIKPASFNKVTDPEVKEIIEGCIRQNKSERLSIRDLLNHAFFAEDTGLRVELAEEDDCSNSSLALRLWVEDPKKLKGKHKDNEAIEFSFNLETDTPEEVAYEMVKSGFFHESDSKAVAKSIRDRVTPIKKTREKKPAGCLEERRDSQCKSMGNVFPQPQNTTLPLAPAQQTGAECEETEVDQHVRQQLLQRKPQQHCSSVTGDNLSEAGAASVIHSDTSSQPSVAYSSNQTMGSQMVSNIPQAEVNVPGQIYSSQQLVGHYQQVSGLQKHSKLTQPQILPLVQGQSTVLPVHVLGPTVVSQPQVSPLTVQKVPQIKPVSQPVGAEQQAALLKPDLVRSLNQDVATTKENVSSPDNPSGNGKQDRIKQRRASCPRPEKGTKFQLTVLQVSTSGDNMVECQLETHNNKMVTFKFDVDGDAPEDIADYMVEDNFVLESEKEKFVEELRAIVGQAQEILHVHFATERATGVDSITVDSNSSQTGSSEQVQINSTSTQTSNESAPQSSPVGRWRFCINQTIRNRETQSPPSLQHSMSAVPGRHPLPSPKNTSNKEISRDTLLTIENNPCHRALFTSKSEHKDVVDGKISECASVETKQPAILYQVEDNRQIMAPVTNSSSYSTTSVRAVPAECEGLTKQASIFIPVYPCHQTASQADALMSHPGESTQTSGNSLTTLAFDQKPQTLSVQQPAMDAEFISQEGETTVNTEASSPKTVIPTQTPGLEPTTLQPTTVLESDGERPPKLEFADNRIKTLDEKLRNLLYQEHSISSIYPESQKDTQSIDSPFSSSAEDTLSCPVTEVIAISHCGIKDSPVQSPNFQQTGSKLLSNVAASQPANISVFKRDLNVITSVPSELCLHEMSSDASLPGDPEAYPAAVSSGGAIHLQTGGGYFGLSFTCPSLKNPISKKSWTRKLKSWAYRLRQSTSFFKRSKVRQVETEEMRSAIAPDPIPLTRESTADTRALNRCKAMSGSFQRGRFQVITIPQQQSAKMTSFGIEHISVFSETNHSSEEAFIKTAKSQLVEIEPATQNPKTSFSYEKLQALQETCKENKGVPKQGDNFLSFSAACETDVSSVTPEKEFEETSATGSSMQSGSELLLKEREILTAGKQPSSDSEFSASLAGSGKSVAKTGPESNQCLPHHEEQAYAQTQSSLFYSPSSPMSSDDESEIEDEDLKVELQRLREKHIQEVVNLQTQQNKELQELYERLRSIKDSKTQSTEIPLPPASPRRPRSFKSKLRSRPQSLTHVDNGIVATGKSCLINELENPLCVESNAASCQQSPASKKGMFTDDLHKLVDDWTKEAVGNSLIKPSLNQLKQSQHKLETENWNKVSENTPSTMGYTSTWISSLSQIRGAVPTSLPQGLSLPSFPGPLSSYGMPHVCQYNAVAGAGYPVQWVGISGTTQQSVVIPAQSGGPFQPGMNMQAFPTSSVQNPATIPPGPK
Sequence of RAF proto-oncogene serine/threonine-protein kinase (Homo sapiens) (P04049 whole entry): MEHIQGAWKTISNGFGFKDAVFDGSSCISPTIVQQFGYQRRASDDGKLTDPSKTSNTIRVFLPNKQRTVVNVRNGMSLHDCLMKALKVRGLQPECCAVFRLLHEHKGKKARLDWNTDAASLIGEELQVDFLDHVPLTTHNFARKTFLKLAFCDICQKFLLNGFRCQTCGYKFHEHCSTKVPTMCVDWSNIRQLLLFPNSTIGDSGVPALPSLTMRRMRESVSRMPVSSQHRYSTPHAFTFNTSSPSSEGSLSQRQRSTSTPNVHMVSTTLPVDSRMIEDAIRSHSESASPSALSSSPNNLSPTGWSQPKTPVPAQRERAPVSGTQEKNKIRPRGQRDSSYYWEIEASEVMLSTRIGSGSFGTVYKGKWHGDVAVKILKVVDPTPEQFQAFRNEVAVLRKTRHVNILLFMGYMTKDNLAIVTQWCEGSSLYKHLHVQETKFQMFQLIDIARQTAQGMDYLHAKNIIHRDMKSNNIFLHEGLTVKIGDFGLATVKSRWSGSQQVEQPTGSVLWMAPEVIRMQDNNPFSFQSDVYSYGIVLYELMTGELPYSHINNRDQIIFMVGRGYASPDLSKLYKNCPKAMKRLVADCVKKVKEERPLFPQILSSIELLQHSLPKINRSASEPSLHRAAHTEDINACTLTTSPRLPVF
Sequence of Tyrosine-protein kinase Yes (Homo sapiens) (P07947 2-543 limits assumed): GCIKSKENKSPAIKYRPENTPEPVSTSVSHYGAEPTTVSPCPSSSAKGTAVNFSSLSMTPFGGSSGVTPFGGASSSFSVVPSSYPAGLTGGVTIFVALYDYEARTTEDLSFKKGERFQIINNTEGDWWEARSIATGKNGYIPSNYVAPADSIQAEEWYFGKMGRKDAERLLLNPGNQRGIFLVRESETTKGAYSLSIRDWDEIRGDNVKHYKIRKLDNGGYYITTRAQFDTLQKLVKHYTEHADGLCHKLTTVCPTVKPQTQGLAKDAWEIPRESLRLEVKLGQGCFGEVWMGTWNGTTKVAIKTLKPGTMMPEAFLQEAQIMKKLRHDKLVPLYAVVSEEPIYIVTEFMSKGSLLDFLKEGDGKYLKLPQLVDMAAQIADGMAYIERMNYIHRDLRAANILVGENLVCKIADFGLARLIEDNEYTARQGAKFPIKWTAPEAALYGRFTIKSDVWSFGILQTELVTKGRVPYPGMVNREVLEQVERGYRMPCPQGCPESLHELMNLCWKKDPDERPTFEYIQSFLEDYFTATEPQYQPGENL

Structure (SMILES) | residual activity [1] [%] | residual activity [2] | residual activity [3] [%] | residual activity [4] [%] | residual activity [5] [%] | residual activity [6] [%] | residual activity [7] [%] | residual activity [8] [%] | residual activity [9] [%] | residual activity [10] [%]
Nc1n[nH]c2nnc(-c3c(-c4ccccc4)nn4ccccc34)cc12 | 90 | 83% (inactive) | 86 | 93 | 33 | 100 | 105 | 88 | 80 | 62
C[C@@H](N)[C@H]1CC[C@H](C(=O)Nc2ccncc2)CC1 | 90 | 106% (inactive) | 102 | 108 | 94 | 92 | 101 | 99 | 100 | 108
O=C(Nc1cccc(Nc2nccc(Nc3cccc(C(F)(F)F)c3)n2)c1)C1CC1 | 50 | 90% (inactive) | 65 | 56 | 51 | 113 | 84 | 49 | 89 | 85
COc1ccc(OC)c2c(=S)c3ccccc3[nH]c12 | 87 | 89% (inactive) | 89 | 100 | 100 | 90 | 93 | 90 | 87 | 83
CN(C)CCCn1cc(C2=C(c3c[nH]c4ccccc34)C(=O)NC2=O)c2ccccc21 | 86 | 121% (inactive) | – | 105 | 33 | 133 | 62 | 35 | 113 | 110
CC(C)n1cnc2c(NCc3ccccc3)nc(NCCCO)nc21 | 89 | 105% (inactive) | 92 | 108 | 88 | 114 | 87 | 97 | 85 | 78
COc1cc2ncc(-c3ccccc3)nc2cc1OC | 94 | 126% (inactive) | 95 | – | – | – | 96 | 100 | 99 | 86
c1ccc2c(-c3ccncc3)c[nH]c2c1 | 75 | 98% (inactive) | 96 | – | 97 | – | 110 | 107 | 73 | 81
Nc1cccc(-c2cc3c(Oc4cccc(O)c4)ncnc3[nH]2)c1 | 40 | 93% (inactive) | 49 | 1 | -1 | – | 92 | – | 36 | 10
Cc1cc2ncc(-c3ccccc3)nc2cc1C | 93 | 96% (inactive) | 92 | 109 | 106 | 96 | – | 100 | 97 | 83
CO[C@H]1C[C@@H]2CC[C@@H](C)[C@@](O)(O2)C(=O)C(=O)N2CCCC[C@H]2C(=O)O[C@H]([C@H](C)C[C@@H]2CC[C@@H](O)[C@H](OC)C2)CC(=O)[C@H](C)/C=C(\C)[C@@H](O)[C@@H](OC)C(=O)[C@H](C)C[C@H](C)/C=C/C=C/C=C/1C | 94 | 107% (inactive) | 111 | 103 | – | 104 | 116 | 141 | 73 | 108
Cc1ccc(S(=O)(=O)/C=C/C#N)cc1 | 95 | 98% (inactive) | 98 | 123 | 103 | – | 88 | 93 | 91 | 87
N#CC(C#N)=C(N)/C(C#N)=C/c1ccc(O)cc1 | 83 | 96% (inactive) | 75 | – | 93 | 128 | – | – | 92 | 88
N#Cc1cnc2cnc(NCc3cccnc3)cc2c1Nc1ccc(F)c(Cl)c1 | – | 97% (inactive) | 87 | 9 | 5 | 44 | 65 | 48 | 77 | 91
CCOc1cc2ncnc(Nc3cccc(Br)c3)c2cc1OCC | 79 | 99% (inactive) | 86 | 17 | 2 | 122 | 91 | 96 | 84 | 71
CC(=O)c1ccc(N2CCOCC2)cc1O | 94 | 104% (inactive) | 104 | – | – | 84 | 106 | 97 | 83 | 97
O=c1c2ccccc2[nH]c(=S)n1CCN1CCC(=C(c2ccc(F)cc2)c2ccc(F)cc2)CC1 | 94 | 116% (inactive) | 102 | 105 | 96 | 101 | 75 | 74 | 83 | 94
COc1cc2ncnc(Nc3ccc(NC(=O)c4ccccc4)cc3)c2cc1OC | 25 | 59% (inactive) | 23 | 96 | 30 | – | 97 | 84 | 86 | 93
Cc1cccc(-c2[nH]c(C(C)(C)C)nc2-c2ccc3c(c2)OCO3)n1 | 84 | 89% (inactive) | 89 | 103 | 44 | – | – | – | 82 | 71

Structure (SMILES) | residual activity [1] [%] | residual activity [2] | residual activity [3] [%] | residual activity [4] [%] | residual activity [5] [%] | residual activity [6] [%] | residual activity [7] [%] | residual activity [8] [%] | residual activity [9] [%] | residual activity [10] [%]
O=C1Nc2ccc(Br)cc2/C1=C\c1cc2c([nH]1)CCCC2 | 84 | 118% (inactive) | 105 | 79 | 63 | 112 | – | – | 99 | 102
Cc1cncc2cccc(S(=O)(=O)N3CCCN(C(=O)CN)C[C@H]3C)c12 | – | – | 92 | – | 49 | – | – | – | 79 | 95
Cc1nc2cc3nc(-c4cccs4)cnc3cc2n1C | 94 | 124% (inactive) | 71 | 106 | 59 | 135 | 97 | 102 | 97 | 95
COc1ccc(CNc2nc(N(CCO)CCO)nc3c2ncn3C(C)C)cc1 | 86 | 97% (inactive) | 93 | 100 | 89 | 102 | 99 | 92 | 85 | 69
N#CCCc1ccc2c(c1)-c1[nH]c3ccc([N+](=O)[O-])cc3c1CC(=O)N2 | – | – | – | 9 | 0 | – | – | – | – | –
Cn1nc2c3c(cccc31)C(=O)c1ccccc1-2 | 89 | 95% (inactive) | 67 | – | 95 | 92 | 77 | 82 | 80 | 72
Nc1nc(Nc2ccc(S(N)(=O)=O)cc2)nn1C(=S)Nc1c(F)cccc1F | – | 77% (inactive) | 64 | 3 | 2 | 124 | 90 | 78 | 82 | 26
NC(=O)c1ccc2[nH]c(-c3ccc(Oc4ccc(Cl)cc4)cc3)nc2c1 | 78 | 93% (inactive) | 86 | 112 | 105 | 95 | 92 | 106 | 75 | 74
c1ccc(-c2n[nH]c3c2oc2ccccc23)cc1 | 74 | – | – | 99 | 67 | – | 94 | 100 | 74 | 85
CCN(CC)CCCCN1c2ccccc2Oc2ccc(Cl)cc21 | 89 | 126% (inactive) | 104 | 106 | 94 | 113 | 99 | 109 | 93 | 100
COc1ccc(C(=O)Nc2sc3c(c2C(N)=O)CCCC3)cc1OC | 84 | 101% (inactive) | 94 | 106 | 90 | 103 | 76 | 106 | 87 | 94
CN(C)c1ccc(/C=C2\C(=O)Nc3ccccc32)cc1 | 76 | 117% (inactive) | 90 | 98 | 64 | 121 | 108 | 97 | 94 | 85
O=C1Nc2ccccc2/C1=C1/Nc2ccccc2/C1=N\OCCC(O)CO (stereo unspecified) | 40 | 76% (inactive) | 50 | 8 | 2 | 97 | 63 | 54 | 54 | 60
CCN(CC)C(=O)c1ccc(Nc2nc(OCC3CCCCC3)c3nc[nH]c3n2)cc1 | 48 | – | – | 13 | 1 | – | – | 65 | 62 | 21
Cc1cc(Nc2nc(-c3ccccc3)nc3ccccc23)n[nH]1 | 27 | 74% (inactive) | 31 | 6 | 1 | 114 | 46 | 13 | – | 62
CC(C)n1cnc2/c(=N/c3cccc(Cl)c3)nc(NCCO)[nH]c21 | 52 | 88% (inactive) | 57 | 27 | 2 | 98 | 103 | 93 | 70 | 31
COc1ccc(S(=O)(=O)N(CCO)c2ccccc2CN(C)C/C=C/c2ccc(Cl)cc2)cc1 | 88 | 100% (inactive) | 88 | 119 | 79 | 105 | 96 | 96 | 78 | 73
c1ccc(-c2n[nH]cc2-c2ccnc3ccccc23)nc1 | 88 | 97% (inactive) | 91 | 98 | 53 | – | – | 96 | 81 | 51
